# High-throughput results deposited in PubChem BioAssay by National Center for Advancing Translational Sciences (NCATS).
# HTT ATP protect: protects HTT-Q103 PC12 cells, measured by ATP; AID 1471; Potency, µM (series often up to 56.4 µM), actives largely listed as activators; PC12 HTT-Q103 induced, cytoprotection, ATP luminescence, 40 h; hit rate 0.14% among 230,000; active = well fitted curve in the direction sought with a large enough effect; inconclusive = small, poorly fitted or top-dose-only effect, or another doubt; inactive = no such curve, though single readings can be large; an effect the other way counts as inactive or inconclusive; also: nearly all actives have a fitted effect of over 45% in size
#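 Compounds added alongside 100 nM tebufenozide, which induces toxic Q103 huntingtin exon 1-GFP in stable PC12 cells; surviving cells quantified by luminescent ATP measurement. Medium: phenol red-free DMEM, 5% equine and 5% calf serum.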
# GoLoco inh red: RGS12 GoLoco-Gai1 interaction inhibition; P63096; Gai1:RGS12 GoLoco peptide FP, rhodamine, 10 min; Potency, µM (doses to about 61.6 µM), usual class: inhibitors; hit rate 0.44% among 230,000; AID 880; active = well fitted inhibition curve with a large enough effect, not every such curve was filed as active; inactive = no such curve, though single readings can be large or run the other way; also: nearly all actives have a fitted effect of over 30% in size
# Target sequence (P63096 whole entry, looked up): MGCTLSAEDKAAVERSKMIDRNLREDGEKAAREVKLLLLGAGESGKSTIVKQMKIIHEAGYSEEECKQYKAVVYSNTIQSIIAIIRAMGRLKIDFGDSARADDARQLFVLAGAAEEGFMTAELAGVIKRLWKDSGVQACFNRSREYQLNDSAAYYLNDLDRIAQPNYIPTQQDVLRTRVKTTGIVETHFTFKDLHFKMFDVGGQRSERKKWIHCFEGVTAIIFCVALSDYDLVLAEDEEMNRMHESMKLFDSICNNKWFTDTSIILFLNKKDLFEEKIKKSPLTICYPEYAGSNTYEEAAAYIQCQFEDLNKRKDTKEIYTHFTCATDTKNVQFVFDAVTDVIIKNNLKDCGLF
# PNC assembly inh: inhibitors of perinucleolar compartment assembly; PC3M PTB-GFP, PNC prevalence imaging, 16 h; hits give low values; activity change (PNC), negative = inhibition, % at 10 µM; AID 2417; hit rate 3.1% among 140,000;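 active = readout at or below -70, meaning at least 70% loss of cells showing the perinucleolar compartment, a nuclear body marking cancer cells; inconclusive = readout between -30 and a set limit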
#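 Read-out is percentage of cells bearing a perinucleolar compartment, from automated 20x imaging of fixed, Hoechst-stained PC3M PTB-GFP cells. Cells were seeded 4 h, then exposed 16 h to compound (23 nl of library stock) in duplicate plates.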
# HPGD block: HPGD (human) dehydrogenase inhibition | P15428 | AID 894 | Potency, µM, most hits filed as inhibitors | hit rate 4.3% among 150,000 | purified HPGD, NADH fluorescence kinetic, PGE2 substrate
# Target sequence (P15428 whole entry, looked up): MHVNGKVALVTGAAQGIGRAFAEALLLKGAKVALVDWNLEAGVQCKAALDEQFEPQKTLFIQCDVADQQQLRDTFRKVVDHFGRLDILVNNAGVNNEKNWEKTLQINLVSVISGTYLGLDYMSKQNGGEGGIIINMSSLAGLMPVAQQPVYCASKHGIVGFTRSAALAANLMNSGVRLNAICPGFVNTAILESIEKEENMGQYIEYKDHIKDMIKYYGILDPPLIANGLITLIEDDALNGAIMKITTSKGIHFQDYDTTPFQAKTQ
#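 NADH formation kinetics: reaction with 30 uM PGE2 and 1 mM NAD+ (final), 20 nM enzyme, Tris-HCl pH 8 with Tween 20, after 15 min compound preincubation at room temperature. Fluorescence change, last versus first of five reads.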
# ALDH1A1 block: blocks purified human ALDH1A1 activity | Purified ALDH1A1, NADH fluorescence, propionaldehyde substrate | Potency, µM (highest dose often 75.3 µM), most hits filed as inhibitors | AID 1030 | hit rate 7.3% among 220,000 | P00352
# HTT aggregate: inhibitors of mutant huntingtin aggregate formation in PC12 cells. PC12 HttQ103-GFP aggregates, Acumen cytometry, 40 h. Potency, µM (top dose mostly 46.1 µM), actives largely listed as inhibitors. hit rate 1.1% among 220,000. AID 1688; active = well fitted curve in the direction sought with a large enough effect; inconclusive = small, poorly fitted or top-dose-only effect, or another doubt; inactive = no such curve, though single readings can be large; an effect the other way counts as inactive or inconclusive; also: nearly all actives have a fitted effect of over 60% in size
#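 Using laser scanning cytometry, GFP-positive aggregates were counted after lysis of PC12 cells induced with 100 nM tebufenozide to express HTT exon 1 Q103–GFP. Compounds were tested in titration.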
# Hits are given with their value; i = inactive; ? = inconclusive; nt = no result given; [ ] = remark or other dose. Compounds with a hit are over-represented: about 11% of the library has one in this group of screens. Unless noted, calls follow the shape of the dose curve; as a rule, active = well fitted inhibition curve with a large enough effect (not every such curve was filed as active); inconclusive = small, poorly fitted or top-dose-only effect, or another doubt; inactive = no such curve, though single readings can be large or run the other way.
SMILES,HTT ATP protect,GoLoco inh red,PNC assembly inh,HPGD block,ALDH1A1 block,HTT aggregate
Cn1c(SCc2ccccc2)nnc1-c1ccc2c(c1)OCO2,i,i,i,i,i,i
COc1cccc(CNc2ncn[nH]2)c1OCc1ccccc1F,i,i,nt,nt,?,i
CC1CCCC(C)N1C(=O)CSc1nc2ccccc2s1 (centres undefined),i,i,i,2.2µM,22µM,i
CCOC(=O)C1=C(CBr)NC(=O)NC1C (centres undefined),i,i,nt,nt,14µM,i
COC1=C(C(=O)c2ccccc2)C(=O)C2(CC=C(C)C)C[C@H](C(=O)OCC(F)(F)F)C(C)(C)[C@@]1(CC=C(C)C)C2=O (tested in a mixture with another compound),?,i,nt,i,i,nt
CCCN1C(=O)S/C(=C\c2ccc(N3CCOCC3)cc2C)C1=O,i,i,i,i,1.6µM,i
CC(=O)C1C(=O)C=C(c2ccco2)CC1c1ccccc1 (centres undefined),i,i,i,i,25.1µM,i
CCNS(=O)(=O)c1cc(OC)c(Cl)cc1OC,i[10 µM],i,i,i,?,i
COC(=O)N1CCN(c2ccc(C)c(C)c2)CC1,?,i,nt,nt,i,i
O=C(C1CCC1)N1CCc2cc(S(=O)(=O)NC3CCCC3)ccc21,i,i,i,10µM,i,?
CC(=O)Nc1ccc(SCC(=O)c2cc(C)n(CC(F)(F)F)c2C)cc1,i,i,i,i,20µM,i
CC1(C)SC2C(N3C(=O)C(c4ccccc4)NC3(C)C)C(=O)N2C1C(=O)O (centres undefined),i,i,nt,i,i,i
COc1nc(NC23CC4CC(CC(C4)C2)C3)nc(OC)n1,i,i,i,i,25µM,i
O=C(O)CCC(=O)N1CCc2cc(S(=O)(=O)NC3CCCc4ccccc43)ccc21 (centres undefined),i,nt,i,nt,?,i
O=C(CSc1nnnn1-c1ccc(F)cc1)c1ccc(O)c(O)c1,i,i,nt,nt,22µM,i
CC(C)(C)c1ccc(/C=C/C(=O)Nc2ccc3c(c2)OCCO3)cc1,i,i,nt,i,i,nt
CN(C)c1ccnc(Oc2ccc(C(C)(C)C)cc2)c1C#N,i[10 µM],i,i,35µM,?,i
CCCc1cc(C(=O)N2CCN(C(c3ccccc3)c3ccccc3)CC2)no1,i[10 µM],i,?,i,i,22µM
CCOC(=O)c1nn(-c2ccc(Cl)cc2)c2nnc(Cc3ccc(C)cc3)c(=O)n12,nt,i,-109,i,?,i
CC1(C)CC(=O)c2c(oc3cc(O)c(O)cc23)C1,i,i,i,6.3µM,2µM,i
OC(Cc1ccccc1)(Cc1ccccc1)c1ccccc1,i[10 µM],i[14.2 µM],nt,i,i[13.5 µM],nt
Brc1ccccc1OCCCN1CCCCCC1,i[10 µM],i,nt,nt,?,i[9.22 µM]
COc1ccccc1NC(=O)CC1S/C(=N/N=C2\CCCc3ccccc32)NC1=O (centres undefined),i,i,nt,nt,i,i
COc1ncc2nc(-c3ccc(F)cc3)c(=O)n(CCC#N)c2n1,i,i,nt,?,?,nt
C=CCN1C(=O)C(Cc2ccc(OC)cc2)S/C1=N/N=C/c1ccco1 (centres undefined),i[10 µM],i,i,i,7.1µM,i
SMILES,HTT ATP protect,GoLoco inh red,PNC assembly inh,HPGD block,ALDH1A1 block,HTT aggregate
CC12C=C(/C=C/CCc3ccco3)C(C)(C1)[C@H](CCc1ccco1)CC2=O (some centres undefined),i,i,nt,i,?,nt
Cc1ccc(/C=C2\SC(N3CCCC3)=NC2=O)cc1,i,i,nt,nt,i,i
O=C(CCCCCn1c(=O)[nH]c2ccsc2c1=O)NCc1cccs1,i[1.9 µM],i,?,?,i,i
CCCCn1c(CN2CCN(C(=O)c3ccco3)CC2)nc2c1c(=O)n(C)c(=O)n2C,i,i,i,i,22.4µM,i
CCCc1cc(-c2n[nH]c(C(=O)OCC)c2-c2cscn2)c(O)cc1O,i,i,i,i,8.91µM,i
NCCOc1ccccn1,i[10 µM],i[14.2 µM],nt,i,i[13.5 µM],nt
N#Cc1c(NC(=O)CSc2nc(-c3ccco3)cc(C(F)(F)F)n2)sc2c1CCCC2,i[10 µM],i,-84,?,?,i
COc1ccc(/C=N/NC(=S)SC)cc1OC,i[10 µM],i,nt,nt,10µM,i
Cc1ccc(S(=O)(=O)NCC(=O)OCN2C(=O)c3ccccc3C2=O)cc1,i,i,i,i,3.98µM,i[9.22 µM]
CC(C)c1ccc(N=C2N=C(N)c3ccccc32)cc1,i[10 µM],i,nt,nt,i,i[9.22 µM]
COc1ccc(S(=O)(=O)NCC2CCCN(C(=O)C=C(C)C)C2)cc1 (centres undefined),i[10 µM],i,nt,nt,4.47µM,i[9.22 µM]
COC(=O)C/C=C\[C@@H](C)[C@@H](/C=N\O[C@@H](C)c1cc(-c2c(C)cc(C)cc2C)no1)OC,i[10 µM],nt,nt,nt,i[13.5 µM],nt
CC1=C(C(=O)OCc2ccc3c(c2)OCO3)C(c2ccc(O)c([N+](=O)[O-])c2)NC(=O)N1 (centres undefined),nt,i,nt,nt,i,7.08µM
COc1cc(C=NCC2OCCc3ccccc32)cc(OC)c1 (centres undefined),i[10 µM],i,i,i,22.4µM,i
C[C@H](O)[C@H](O)[C@@H]1CNc2nc(N)[nH]c(=O)c2N1,i[1.9 µM],nt,nt,nt,nt,nt
Cc1cccc(OCc2n[nH]c(=S)n2C2CCCCC2)c1,i[10 µM],i,i,10µM,?,i
COc1ccc(S(=O)(=O)NCC2CCCN(C(=O)c3cccnc3)C2)cc1 (centres undefined),i[10 µM],i,nt,nt,?,i[9.22 µM]
COCc1cc(C)nc(SCC[N+](C)(C)CC(=O)Nc2ccccc2)c1C#N,?,i,nt,nt,i,i
CCOC(=O)c1c(NC(=O)CCNCc2ccco2)sc2c1CCC2,i[10 µM],i,nt,nt,nt,i[9.22 µM]
CC(C)NC(=S)N=Nc1c(O)[nH]c2ccc([N+](=O)[O-])cc12,i[10 µM],i,nt,nt,10µM,i
COc1ccc2nc(C)cc(SCC(=O)N/N=C/c3ccccc3)c2c1,i[10 µM],i,i,i,i,i
O=C(CCN1CCCCC1)Nc1ccccc1,i,i,nt,nt,?,i
COc1ccc(C(=O)Nc2cc(Cl)ccc2OC(=O)c2ccc(OC)cc2)cc1,i,i,i,i,1µM,i
COc1cc(/C=N/N2C(=O)C3C4C=CC(CC4)C3C2=O)ccc1O (centres undefined),i,i,nt,nt,14.1µM,i
O=C(/C=C/C=C/c1ccc2c(c1)OCO2)N1CCCCC1,i,i,nt,15.8µM,?,nt
C/C(Cl)=C\Cn1c(NCCc2ccccc2)nc2c1c(=O)n(C)c(=O)n2C,i,i,i,i,?,4.47µM
CC(=O)Nc1ccc(NC(=O)CCCCCN2C(=O)c3ccccc3C2=O)cc1,i,i,i,i,i,i
C=C1C(=O)C=C2CN(C(=O)c3ccccc3)[C@@](Cc3ccc(F)cc3)(C(=O)OC)[C@@H]12,i,i,-119,16µM,i,5µM
COC(=O)C1=C(C(=O)OC)[C@@H]2Nc3ccccc3[C@@]23C[C@@H](C(=O)OC)N(S(=O)(=O)c2ccc(C#N)cc2)C3=N1,i[10 µM],i[14.2 µM],nt,i,?,nt
